“And” between values parts separate entries of the source, which are not always exact repeats. Equal entries are not always repeated. More than one record can exist for a structure, and the calls need not agree. The source made the active and inactive calls. How the source made its calls: active means hit-call score of the fitted dose curve at least 0.9, where 1 is the maximum; inactive means score below 0.9.

Chain of Transcriptional activator Myb (Homo sapiens) (P10242 whole entry, looked up): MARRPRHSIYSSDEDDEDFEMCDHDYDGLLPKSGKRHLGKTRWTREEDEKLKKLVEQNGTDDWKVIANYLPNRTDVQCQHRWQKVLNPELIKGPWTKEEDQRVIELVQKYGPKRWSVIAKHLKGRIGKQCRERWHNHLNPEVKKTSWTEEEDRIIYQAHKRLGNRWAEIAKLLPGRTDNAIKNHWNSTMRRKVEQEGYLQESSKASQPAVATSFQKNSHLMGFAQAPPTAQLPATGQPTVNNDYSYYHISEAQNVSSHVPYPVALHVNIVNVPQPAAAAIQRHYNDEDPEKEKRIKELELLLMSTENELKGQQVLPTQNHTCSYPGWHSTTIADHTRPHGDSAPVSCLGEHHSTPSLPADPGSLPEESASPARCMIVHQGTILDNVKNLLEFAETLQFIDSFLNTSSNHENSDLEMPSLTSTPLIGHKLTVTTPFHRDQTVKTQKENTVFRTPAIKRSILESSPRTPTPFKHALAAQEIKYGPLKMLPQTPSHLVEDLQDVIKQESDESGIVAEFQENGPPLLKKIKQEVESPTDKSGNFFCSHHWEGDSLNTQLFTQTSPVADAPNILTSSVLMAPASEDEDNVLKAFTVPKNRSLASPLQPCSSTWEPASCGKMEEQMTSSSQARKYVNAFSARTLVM

The target in this assay is Transcriptional activator Myb (Homo sapiens) (UniProt P10242). The experiment in a line: ATG_Myb_CIS: Attagene CIS-FACTORIAL HepG2 Assay for human Myeloblastosis (Myb) Proto-Oncogene Transcription Factor (AID 2282986). The following applies: HepG2 Attagene CIS-FACTORIAL Myb reporter transcription; actives raise or lower the signal. As for the experimental part:
ATG_CIS is a cell-based, multiplexed-readout assay that uses HepG2, a human liver cell line, with measurements taken at 24 hours after chemical dosing in a 24-well plate.ATG_Myb_CIS is one of 52 assay component(s) measured or calculated from the ATG_CIS assay. It is designed to make measurements of mRNA induction, a form of inducible reporter, as detected with fluorescence intensity signals by Reverse transcription polymerase chain reaction (RT-PCR) and Capillary electrophoresis technology.Data from the assay component ATG_Myb_CIS was analyzed into 1 assay endpoint. This assay endpoint, ATG_Myb_CIS, was analyzed with bidirectional fitting relative to DMSO as the negative control and baseline of activity. Using a type of inducible reporter, measures of mRNA for gain or loss-of-signal activity can be used to understand the reporter gene at the transcription factor-level as they relate to the gene MYB. Furthermore, this assay endpoint can be referred to as a primary readout, because this assay has produced multiple assay endpoints where this one serves a reporter gene function. To generalize the intended target to other relatable targets, this assay endpoint is annotated to the dna binding intended target family, where the subfamily is MYB proteins.
Human liver HepG2 cells are transiently transfected with multiple reporter transcription units (MRTUs) in 6-well plates using FuGene 6 reagent (Roche; 3 ml FuGene/1 mg DNA). The MRTU constructs are regulated by a cis-regulating element (promoter). […] A major difference between the CIS and TRANS system is that in CIS activities of endogenous TFs are measured, whereas the TRANS assay evaluates changes in activities of exogenous, chimeric NR-Gal4 proteins. […] At the end of 24 hour incubation, total RNA was isolated using TriZol reagent (Invitrogen). The isolated RNA is then reverse-transcribed using oligo(dT) primer and Mo-MLV reverse transcriptase (Invitrogen) with DNAse I (Ambion) treatment for 30 min. The one-tenth of the produced cDNA was amplified by PCR using Taq DNA polymerase (Invitrogen) and two reporter sequence-specific primers. The PCR products were fluorescently labeled by primer extension with 6-arboxyfluorescein (6-FAM) 5'-labeled reporter sequence-specific primer (2 min at 95 C, 20 s at 68 C and 10 min at 72 C) and these products were digested with 5U of HpaI (New England Biolabs) for 2h at 37 C. The fragments were purified using Qiaquick PCR columns (Qiagen), analyzed on an ABI 3130xL genetic analyzer (Applied Biosystems) with peak positions identified by using a set of X-rhodamine (ROX)-labeled MapMarker1000 molecular weight standards (BioVentures). The raw capillary electrophoresis data was processed using Attagraph software (Attagene).
Regarding `CCCCCCC(O)CCOC(C)=O` (stereo not given), the call was inactive.

On to `C1=COCCC1`, for which the outcome was inactive. In the case of `CCC(=O)OC(C)(C)C1CC=C(C)CC1` (stereo not given), the compound was called inactive. As for `CC(=O)CC(=O)N(C)C`, the outcome was inactive. Take `CC(C)C(=O)OCC=Cc1ccccc1`: the call was inactive.

Turning to `CCC(C)C1CCCCC1=O` (stereo not given), the compound was called inactive.

`NC(=O)c1cccnc1`: the outcome was inactive. Take `CC(C)=CCCC(C)=CC(=O)O`: the result was inactive. Still for that read-out and setting: the value for `CC1=CC(C)C(C=O)C(C)C1` (stereo not given) (tested in a mixture with another compound) was “inactive”. On to `N=C1N=C(N)c2ccccc21`, for which the call was inactive. In the case of `CC1(C)[C@H](C=C(Cl)Cl)[C@H]1C(=O)OCc1cccc(Oc2ccccc2)c1`, the compound was classed as inactive.

On to `C=CCOCC(O)CO` (stereo not given), for which the concentration at half-maximal activity (AC50) is 152 µM (active).

For the compound `CC(C)(O)CCc1ccccc1`, the compound was called inactive. As for `C=C/C(C)=C/C/C=C(\C)CCC=C(C)C`, the compound was classed as inactive. The same measure, in the same setting: the value for `CCCCCCCCCCOC(=O)c1ccccc1C(=O)OCCCCCCCC` was “inactive”; that for `CC(=O)Nc1cc(S(=O)(=O)O)cc2cc(S(=O)(=O)O)c(N=Nc3ccccc3)c(O)c12` was “inactive”.

On to `C=C1CC[C@H]2O[C@]2(C)CC[C@@H]2[C@@H]1CC2(C)C`, for which the call was inactive. On to `C#C[C@]1(O)CC[C@H]2[C@@H]3CCc4cc(O)ccc4[C@H]3CC[C@@]21C`, for which the compound was called inactive; the half-maximal activity concentration (AC50) is 156 µM (active) and 172 µM (active). Consider `C=CCCCCCCCCC(=O)OCC`, for which the call was inactive.

For `OCCN1CCOCC1`, the compound was classed as inactive. On to `CCCCOCCOCCO`, for which the compound was called inactive. Take `N#CCCNCCC#N`: the call was inactive.

For `O=C1CCCCCCCCCCCC(=O)OCCO1`, the call was inactive. Still for that read-out and setting: then `CCOC(=O)CC1(C)OCC(C)O1` (stereo not given), with “inactive”; and `CCCCCCCCCCCCS`, with “inactive”.

For the compound `COc1ccccc1O`, the result was inactive. On the same count and under the same terms, the value for `CC1=C(C=O)C(C)(C)CCC1` was “inactive”.

Regarding `NC(=O)c1c(Cl)cccc1Cl`, the call was inactive. Take `S=c1[nH][nH]c(=S)s1`: the outcome was inactive. Turning to `CC(CCO)CC(C)(C)C` (stereo not given), the result was inactive. For `CC(CO)c1ccccc1` (stereo not given), the compound was called inactive.

Regarding `N#CCCCC(C#N)CCC#N` (stereo not given), the compound was called inactive. For `CC(=O)CC(C)(C)C1CCCCC1`, the outcome was inactive. `O=S(=O)(O)c1cc(S(=O)(=O)O)c2c(N=Nc3ccccc3)c(O)ccc2c1`: the result was inactive. Still for that read-out and setting: then `O=C(O)C1=NN(c2ccc(S(=O)(=O)O)cc2)C(=O)C1`, with “inactive”; and `CN(C)CCC=C1c2ccccc2CCc2ccccc21`, with “inactive”.

With `COc1ccc(C(C)=O)cc1`, the result was inactive.

With `CCCCCC#CC(=O)OC`, the compound was classed as inactive.

On to `CC1COC(=O)O1` (stereo not given), for which the result was inactive.

Values taken from PubChem BioAssay (EPA / NIEHS).
